Out of some 52,000 compounds screened, about 4,300 (8.3%) were called active. This is one part of a sample in which actives are shown more often than they occur. No stated cut-off is given here; in the data, active means survival mostly below about 52% (no sharp cut-off); inactive means mostly above about 56%.

This assay concerns DeltatarO mutant. The assay can be described thus: growth inhibition of S. aureus wild type versus tarO mutant, primary screen, teichoic acid synthesis inhibitors, RN4220, OD600 (AID 463173). The following applies: OD600, 18 h, stronger effect = lower value, screened at 18.75 µg/mL (by protocol).
As to `Cc1ccc(-c2cc(NC(=O)COc3ccc(Cl)c(C)c3)on2)cc1`, the survival is 86% (inactive).

On to `CCOC(=O)C1CCCN(C(=O)c2c(C)nn(-c3ccc(F)cc3)c2-n2cccc2)C1` (stereo not drawn), for which the survival was 113% (inactive).

Regarding `CSc1nc(-c2ccc(Cl)cc2)nn1C(C)=O`, the survival was 57% (inactive).

For `COc1ccc(OC)c(CCNC(=O)CCCn2c(=O)c3cccn3c3ccc(F)cc32)c1`, the survival is 88% (inactive).

Take `COc1ccc(NC(=O)Nc2nnc(N(C)C3CCCCC3)s2)c(OC)c1`: the survival was 70% (inactive).

As to `Cc1ccc(C)c(NC(=O)CSc2nnc3[nH]c(=O)cc(-c4ccccc4)n23)c1`, the survival was 105% (inactive).

As to `CCc1ccc(CNC(=O)Cn2c(-c3cccs3)cc3cc(F)ccc32)cc1`, the survival is 119% (inactive).

In the case of `COC(=O)c1c(C)sc(-c2c(-c3cccc(Cl)c3)[nH]c3c2c(=O)[nH]c(=O)n3C)c1O`, the survival is 113% (inactive).

As for `Cc1nn(CC(=O)Nc2cccc(C(F)(F)F)c2)c(=O)c2nn(-c3ccccc3)c(C)c12`, the survival is 75% (inactive).

For `CCc1cccc(-n2c(C)nc3c(cnn3-c3ccc(Cl)cc3)c2=O)c1`, the survival was -1% (active).

Regarding `COC(=O)c1ccc(NC(=O)CC2C(=O)N(c3cccc(OC)c3)C(=O)N2Cc2ccco2)cc1` (stereo not drawn), the survival was 70% (inactive).

As for `CC(C)c1ccc(OC(=O)c2cc(-c3ccc4c(c3)OCCO4)on2)cc1`, the survival was 8% (active).

`CCCCCC(=O)N(c1ccc(OCC)cc1)S(=O)(=O)c1ccc2c(c1)n(C)c(=O)n2C`: the survival was 111% (inactive).

Take `CCc1ccc(-c2nc(SCC(=O)NCCOC)c(-c3ccc(C)cc3)[nH]2)cc1`: the survival is 76% (inactive).

With `CCOC(=O)c1c(NC(=O)CCCOc2ccc(Cl)cc2)sc2c1CCC2`, the survival is 17% (active).

Take `Cc1cccc(CCn2c(=O)c3ccccc3n(Cc3ccccc3C)c2=O)c1`: the survival is 72% (inactive).

`CCCC12CN3CC(CCC)(CN(C1)C3c1c(C)[nH]c(=O)[nH]c1=O)C2=O` (stereo not drawn): the survival was 109% (inactive).

As for `COc1ccc(C)cc1-n1cnc2cc(C(=O)NC3CCCC3)ccc21`, the survival was 119% (inactive).

`CNC(=O)C1CCC(Cn2c(=O)c3sccc3n(Cc3cc(C)ccc3C)c2=O)CC1` (stereo not drawn): the survival was 47% (active).

As for `COc1ccc(OC)c(CCNc2nc3cc(OC)c(OC)cc3c3nc(-c4cccnc4)nn23)c1`, the survival is 126% (inactive).

`Cc1ccc(C)c(OCCSc2nc3ccccc3n2CC(=O)N2CCOCC2)c1`: the survival was 55% (inactive).

As for `O=C(C1CCN(c2nc3ccccc3[nH]2)CC1)N1CCN(c2ccccc2)CC1`, the survival was 89% (inactive).

On to `CC1CCc2c(sc(NC(=O)Cc3ccccc3)c2C(=O)Nc2ccc(Cl)cc2)C1` (stereo not drawn), for which the survival is 57% (inactive).

With `CCOc1ccc(NS(=O)(=O)c2ccc3[nH]cc(C(=O)NCC4CCCO4)c(=O)c3c2)cc1` (stereo not drawn), the survival is 87% (inactive).

As to `COc1ccc(N(C(=O)Cn2nnc3ccccc32)C(C(=O)NCC2CCCO2)c2sccc2C)cc1` (stereo not drawn), the survival is 94% (inactive).

On to `O=C(NCc1ccccc1)C(=O)NCC(c1ccco1)S(=O)(=O)c1cccs1` (stereo not drawn), for which the survival is 96% (inactive).

Regarding `CCOc1ccccc1NC(=O)c1c(NC(=O)C(C)Oc2cccc(Cl)c2)sc2c1CCCCC2` (stereo not drawn), the survival was 64% (inactive).

For the compound `Cc1nn(C(C)C(=O)Nc2ccc(C(C)C)cc2)c(=O)c2c1sc1ccccc12` (stereo not drawn), the survival is 58% (active).

Consider `COc1cccc(-c2nc(-c3ccc(-c4ccccc4)nc3OC)no2)c1`, for which the survival was 10% (active).

Regarding `CCCCN(CC)CCCNC(=O)c1cn(C)c(=O)c2c1c1ccccc1n2C`, the survival was 139% (inactive).

Consider `CCOc1ccccc1NC(=O)Cn1c(=O)ccc2cc(S(=O)(=O)N3CCC(C)CC3)ccc21`, for which the survival is 55% (inactive).

Consider `COc1ccc(-c2nc3ccccc3s2)cc1NC(=O)c1cc(OC)c(OC)c(OC)c1`, for which the survival was 57% (inactive).

`CC1CCCCN1C(=O)c1cccc(C(=O)N2CCCCC2C)c1` (stereo not drawn): the survival was 80% (inactive).

With `CCn1cc2nc(SCc3ccccc3Cl)n(CCc3ccccc3)c(=O)c2n1`, the survival was 74% (inactive).

For `Cc1ccc(-c2nc(CCNC(=O)C(=O)Nc3ccc(C)c(Cl)c3)cs2)cc1`, the survival is 60% (inactive).

On to `COc1ccccc1-c1nc2c(c(SCc3ccc(F)cc3Cl)n1)Cc1c(CO)cnc(C)c1O2`, for which the survival was 69% (inactive).

With `COc1ccc(N2CCN(c3ncnc4c3nnn4C)CC2)cc1`, the survival is 0% (active).

As for `Cn1cc(C(=O)NCCc2ccccc2)c(=O)c2cc(S(=O)(=O)N3CCCCCC3)ccc21`, the survival is 68% (inactive).

As to `COc1ccc2oc(=O)cc(CN3CCN(c4ccc(F)cc4)CC3)c2c1`, the survival is 61% (inactive).

Regarding `Cc1cc(C)n(C(=O)CNC(=O)Cc2ccccc2)n1`, the survival is 89% (inactive).

In the case of `CCOc1ccc(OCC)c(NS(=O)(=O)c2ccc3c(c2)CCCN3C(C)=O)c1`, the survival was 73% (inactive).

As to `CCc1ccc(NC(=O)Cn2c(=O)n(CCCC(=O)NCCc3ccc(OC)c(OC)c3)c(=O)c3ccccc32)cc1`, the survival is 77% (inactive).

For the compound `Cc1nc2ccn(Cc3ccco3)c(=O)c2cc1C(=O)NCc1ccc(Cl)cc1`, the survival was 47% (active).

As for `CCCC(=O)Oc1ccc2ccc(=O)oc2c1`, the survival was 89% (inactive).

As for `O=C(Oc1ccc(Cl)cc1)c1cc(-c2ccc3c(c2)OCCO3)on1`, the survival was 116% (inactive).

For `COc1ccc(Nc2cc(C(=O)NCCCN3CCN(c4ccccc4F)CC3)c3ccccc3n2)c(OC)c1`, the survival is 48% (active).

For `Cc1ccc(NC(=O)CCc2nc3cccnc3n2-c2ccccc2)cc1Cl`, the survival was 64% (inactive).

For `COc1ccccc1N1CCN(c2ncc3c(n2)CCN(Cc2ccccc2F)C3)CC1`, the survival is 89% (inactive).

Consider `CCCCCCSc1n[nH]c(=O)[nH]c1=O`, for which the survival is 78% (inactive).

Take `COc1ccc(-c2[nH]c(-c3ccc(C)cc3)nc2SCC(=O)NCC2CCCO2)cc1` (stereo not drawn): the survival was 82% (inactive).

On to `COc1cc(C(=O)N2CCC(c3nc4ccccc4s3)CC2)cc(OC)c1OC`, for which the survival is 74% (inactive).

With `Cc1ccccc1Nc1nn2c(=O)c3ccc(C(=O)NCc4cccs4)cc3nc2s1`, the survival was 72% (inactive).

As to `Cc1ccc(-c2c3c(=O)n(C)c(=O)n(C)c3cn2-c2cc(C)ccc2O)cc1`, the survival was 75% (inactive).

On to `Cc1ccc(S(=O)(=O)Nc2cccc(-c3cn4cccc(C)c4n3)c2)c(C)c1`, for which the survival was 75% (inactive).

As for `COc1ccc(N(C)C(=O)CCn2cnc3onc(-c4ccc(F)cc4)c3c2=O)c(OC)c1`, the survival is 92% (inactive).

Turning to `O=C(Cn1cc(SCc2ccc(Br)cc2)c2ccccc21)N1CCCCC1`, the survival is 80% (inactive).

As to `COc1ccc(-c2nc(Cn3c(SCc4ccc(C)cc4)nc4cccnc43)c(C)o2)cc1OC`, the survival was 113% (inactive).

`COc1cc(C2c3c(oc4ccccc4c3=O)C(=O)N2c2nnc(C(C)C)s2)cc(OC)c1OC` (stereo not drawn): the survival was 63% (inactive).

Consider `Cc1cc(NC(=O)c2ccc(NC(=O)C(C)C)cc2)no1`, for which the survival is 72% (active).

Consider `Cc1cc2cc(CN(CC3COCCO3)S(=O)(=O)c3ccc(F)cc3)c(=O)[nH]c2cc1C` (stereo not drawn), for which the survival is 103% (inactive).

Regarding `CCOc1ccc2nc(NCCNC(=O)C3CCCCC3)c(C#N)cc2c1`, the survival is 106% (inactive).

Consider `Cc1cccc(Cc2c(C)nc3c(-c4ccccc4)c(C)[nH]n3c2=O)c1`, for which the survival was 16% (active).

As to `CN(C)CCCC1(O)c2ccccc2CCc2ccccc21`, the survival was 85% (inactive).

Turning to `Cc1ccc(NC(=O)Cn2cc(S(=O)(=O)c3ccccc3)c(=O)c3cc4c(cc32)OCO4)cc1`, the survival was 97% (inactive).

As for `O=C(c1ccc(F)cc1)n1nc(-c2ccccc2)nc1NCc1ccc(F)cc1`, the survival is 30% (active).

With `CCSc1nc(-c2ccccc2)nc2c1Cc1c(CO)cnc(C)c1O2`, the survival is 93% (inactive).

As to `CCOc1ccc(CNC(=O)C2Cc3ccccc3N2C(=O)CC)cc1OC` (stereo not drawn), the survival was 78% (inactive).

`COc1ccccc1NC(=O)c1cn(-c2ccccc2)nc1-c1ccccc1`: the survival is 95% (inactive).

Regarding `COC(=O)C1C(=O)C2=C(CC1C)Nc1ccccc1NC2c1ccc(N(C)C)cc1` (stereo not drawn), the survival is 79% (inactive).

As for `Cc1ccc(C)c(-c2nn(CC(=O)Nc3cc(F)ccc3F)c(=O)c3c2CCCC3)c1`, the survival is 41% (active).

Regarding `O=C(NC1CCCCC1)c1ccc2c(c1)sc1nc(-c3ccc(F)cc3)cn12`, the survival was 62% (inactive).

As for `CCOc1ccccc1NC(=O)CCNS(=O)(=O)c1cccc2nonc12`, the survival is 45% (active).

For `COc1cc(NC(=O)c2cc(-c3cccc(Cl)c3)on2)c(OC)cc1Cl`, the survival was 61% (inactive).

As to `Cc1ccc(-c2nnc(Nc3ccc(Cl)c(Cl)c3)c3ccccc23)cc1S(=O)(=O)NCCO`, the survival is 79% (inactive).

`CCOC(=O)c1c(-c2ccc(C)cc2)csc1NC(=O)c1cc(-c2ccc(C)c(F)c2)on1`: the survival was 55% (inactive).

For the compound `Fc1ccc(C(NCCc2ccc(Cl)cc2)c2nnc(-c3ccccc3Cl)o2)cc1` (stereo not drawn), the survival was 26% (active).

For `COc1cc2nc(Nc3cccc(C)c3)nc(N)c2cc1OC`, the survival is 67% (inactive).

On to `O=C(Nc1ccc(N2CCN(C(=O)c3ccco3)CC2)cc1)c1ccccc1`, for which the survival is 93% (inactive).

In the case of `CC(=O)N1CCc2cc(S(=O)(=O)C(C)CC(=O)Nc3ccc(Br)c(C)c3)ccc21` (stereo not drawn), the survival was -5% (active).

Take `COc1ccc(N2CCN(CCN3CCCCC3)CC2)cc1`: the survival was 83% (inactive).

In the case of `CCCN(C(=O)c1cc2c(=O)n(CC)c3ccccc3c2s1)c1ccccc1F`, the survival is 64% (inactive).

In the case of `Cc1ccc(C(c2ccccc2)c2c(C)[nH]c3ccccc23)s1` (stereo not drawn), the survival was 26% (active).

With `Cc1nc2nc(NC(=O)c3ccc(Cl)cc3)[nH]n2c(=O)c1Cc1ccccc1`, the survival is 105% (inactive).

For the compound `COc1ccccc1C(=O)NC(=O)Nc1ccc(-c2cc(C(F)(F)F)nn2-c2ccccc2)cc1`, the survival was 30% (active).

As to `CCC(=O)Nc1ccccc1-c1nc2ccccc2n(Cc2cccc(Br)c2)c1=O`, the survival was 49% (inactive).

Turning to `CC(=O)N1CCc2c(sc3c2c(=O)n(-c2ccc(F)cc2)c(=O)n3Cc2ccc(C#N)cc2)C1`, the survival is 107% (inactive).

With `COc1ccccc1C(=O)Nc1cccc(OCc2cc(=O)n3c(C)csc3n2)c1`, the survival was 44% (active).

Turning to `Fc1ccc(C(c2nnc(-c3ccccc3)o2)N2CCN(c3cccc(Cl)c3)CC2)cc1` (stereo not drawn), the survival was 91% (inactive).

In the case of `CN1CCN(C(=O)c2ccc(N(C)S(C)(=O)=O)cc2)CC1`, the survival is 107% (inactive).

Regarding `OCCCn1c(-c2ccc(F)cc2)csc1=Nc1ccc(F)cc1`, the survival was 39% (active).

With `CCN1C(C(=O)c2ccccc2)=C(OC(=O)c2ccc(Cl)cc2)c2ccccc2S1(=O)=O`, the survival was 50% (inactive).

On to `Cc1ccc(CSCC(=O)N2CCN(c3ccc(F)cc3)CC2)cc1`, for which the survival is 70% (inactive).

In the case of `O=S1(=O)N=C(Nc2cccc(C(F)(F)F)c2)c2ccccc21`, the survival is 53% (inactive).

For `O=C(Nc1ccc(F)cc1F)c1cc(S(=O)(=O)N2CCCCC2)c[nH]1`, the survival was 83% (inactive).

As to `O=C(O)c1ccc(N=NN2CCCCC2)cc1`, the survival was 75% (inactive).

As for `COc1ccc(Cl)cc1NC(=O)CN(c1cc(C)cc(C)c1)S(=O)(=O)c1c(C)n[nH]c1C`, the survival is 9% (active).

`O=C(NCCCN1CCN(c2ccc(F)cc2)CC1)c1cc2c(Cl)nc3ccccc3c2s1`: the survival was 91% (inactive).

Turning to `N#Cc1ccc(CSc2nnc(-c3ccc(Br)cc3)o2)cc1`, the survival is 87% (inactive).

(Values after PubChem BioAssay AID463173 (ICCB-Longwood Screening Facility, Harvard Medical School, 2010).)
